# Laboratory results: PubChem BioAssay AID779 (Sanford-Burnham Center for Chemical Genomics, 2007)
# Values without a mark were called inactive. No rule for the calls is given here.
# Assay: PLAP enzyme activity inhibition – biochemical, colorimetric, counter-screen, dose response (AID 779)
# Settings: colorimetric OD read-out
row,SMILES,IC50
1,c1ccc(-c2cn3nc(-c4ccccc4)c(-c4ccccc4)nc3n2)cc1,> 50 µM
2,Cc1c(NC(=S)N/N=C/c2cccc(O)c2)c(=O)n(-c2ccccc2)n1C,> 50 µM
3,Clc1ccccc1CSc1nnc(-c2ccco2)c(-c2ccco2)n1,> 50 µM
4,CSc1nc(NCCOCCO)c2sc3nc(-c4ccco4)c4c(c3c2n1)CCC4,> 50 µM
5,COc1ccc(-n2c(NC(=O)c3ccc(Br)o3)c(C#N)c3nc4ccccc4nc32)cc1,> 50 µM
6,CCSc1nnc(NC(=O)C(C(F)(F)F)C(F)(F)F)s1,> 50 µM
7,CC(=O)Nc1ccc(NC2=Nc3ccccc3N3C2=Nc2c(c(C)nn2-c2ccccc2)C3c2ccccc2)cc1 (stereo not given),> 50 µM
8,CC(C)CC(C(=O)Nc1oc(-c2ccco2)c(-c2ccco2)c1C#N)N1C(=O)c2ccccc2C1=O (stereo not given),> 50 µM
9,CCN(CCNC(=O)C1CCCN(S(=O)(=O)CC)C1)c1ccccc1 (stereo not given),> 50 µM
10,C/C(=C\C(=O)c1ccccc1)NNc1nc2ccccc2s1,> 50 µM
11,CCN(CCO)c1nc(SC)nc2c1sc1nc(-c3ccco3)c3c(c12)CCC3,> 50 µM
12,Oc1ccc(-c2cn3c(n2)SCC3)cc1O,> 50 µM
13,CS(=O)(=O)N(CC(=O)Nc1cccc(Cl)c1)c1ccccc1Cl,> 50 µM
14,O=[N+]([O-])/C=C/c1cn(Cc2ccccc2)c2ccccc12,> 50 µM
15,O=C(/C=C/c1ccccc1)c1cc(Br)ccc(=O)c1O,> 50 µM
